Hits are enriched below; roughly 19% of the tested compounds scored in any of these assays.
DT40 TDP1 CPT – growth inhibition of DT40 Tdp1-/-;hTDP1 cells with camptothecin (screen for TDP1 inhibitors) | chicken DT40 Tdp1-/-;hTDP1 cells + 20 nM CPT, ATP luminescence, 48 h | Potency, µM (highest dose often 46.2 µM), without a hit: top-dose activity change, negative = growth inhibition, actives largely listed as inhibitors | hit rate 12% among 420,000; note: potency is the fitted concentration of half-maximal effect; nearly all actives have a fitted effect of over 55% in size
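Cell growth measured by CellTiter-Glo luminescence after a minimum 48 h, 37 C compound exposure with 20 nM CPT in Tdp1-knockout DT40 cells stably expressing hTDP1, seeded 400/well; qHTS titration format.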
DT40 TDP1 no CPT – qHTS for Inhibitors of human tyrosyl-DNA phosphodiesterase 1 (TDP1): qHTS in cells in absence of CPT; DT40 Tdp1-/- hTDP1 cells, no CPT, ATP luminescence, 48 h; Potency, µM (series often up to 46.2 µM), for the others: top-dose activity change, negative = growth inhibition, usual class: inhibitors; hit rate 15% among 420,000; note: potency is the fitted concentration of half-maximal effect; nearly all actives have a fitted effect of over 55% in size
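Growth kinetics read by CellTiter-Glo luminescence after ≥48 hr at 37 °C. Cells: DT40 Tdp1-/- stably carrying human TDP1, 400 per well, compound exposure in the absence of CPT (DMSO vehicle).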
HT1080 IDH1KD tx – HT-1080 IDH1 knockdown cell toxicity (counter line); hit rate 2% among 360,000; Potency, µM (series often up to 46.1 µM), inactives show at the top dose activity, negative = toxicity, actives largely listed as cytotoxic; HT-1080 IDH1 knockdown viability, ATP luminescence, 48 h; AID 686971;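 note: potency is the fitted concentration of half-maximal effect; 0% = DMSO wells and -100% = cell-free medium wells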
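% activity derives from luminescence (CellTiter-Glo), normalised to DMSO and no-cell wells. HT-1080-IDH1KD cells, 750/well, had 48 h compound exposure at 37 °C.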
ELG1 DNA repair – ELG1-dependent DNA repair inhibition; HEK293T ELG1-luciferase reporter, luminescence, 16 h; DNA damage induced by 5-fluorouridine; Potency, µM (titrated, usually from 46.1 µM), inactives show top-dose activity change, negative = inhibition, hits mostly inhibitors; hit rate 2.3% among 330,000; note: potency is the fitted concentration of half-maximal effect; nearly all actives have a fitted effect of over 55% in size
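5-Fluorouridine DNA damage + compound/DMSO, 2,000 cells/well, 16 h, 37 °C/5% CO2. ONE-Glo, 30 min RT, luminescence. Readout = decrease in reporter signal.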
HT1080NT lethal – kills 2HG-producing HT-1080-NT fibrosarcoma cells; HT-1080-NT fibrosarcoma viability, CellTiter-Glo ATP luminescence, 48 h; Potency, µM (top dose mostly 46.1 µM), for the others: at the top dose activity, negative = less viability, actives largely listed as cytotoxic; hit rate 1.6% among 360,000;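 note: NT is the 2HG producing partner of a matched IDH1 knockdown line; potency is the fitted concentration of half-maximal effect; 0% = DMSO-treated cells and -100% = media-only wells without cells; nearly all actives have a fitted effect of over 55% in size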
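Fibrosarcoma NT cells, 750 per well in 5% FBS RPMI, were exposed to compound for 48 hours. Viability: CellTiter-Glo luminescence.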
IL1B secr inh – blocks inflammasome-driven IL-1 beta release; THP-1 LPS/ATP IL-1B secretion, AlphaLISA, 16 h; stronger effect = lower value; activity change, % at 57.5 µM; hit rate 4.7% among 360,000; in the data active = activity change below about -50%; inconclusive = mostly about -30% to -49%
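THP-1 cells pretreated 1 hr with compounds (up to 57.5 uM final), then stimulated with LPS (250 ng/mL final) plus ATP (1.25 mM final); secreted IL-1B measured by AlphaLISA after 16 hr, decreased signal indicating inhibition.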
* = called active by the depositor; ? = inconclusive; nt = no result shown; [ ] = dose if it differs, or a comment. Unless noted, calls come from the whole dose curve; as a rule, active = well fitted curve in the direction sought with a large enough effect; inconclusive = small, poorly fitted or top-dose-only effect, or another doubt; inactive = no such curve, though single readings can be large; an effect the other way counts as inactive or inconclusive. Unless noted, % is set by controls: 0 for no effect and ±100 for the full control effect.

SMILES	DT40 TDP1 CPT	DT40 TDP1 no CPT	HT1080 IDH1KD tx	ELG1 DNA repair	HT1080NT lethal	IL1B secr inh
O=[N+]([O-])c1cccc(Cl)c1N1CCOCC1	?	-26%	15%	18%	8%	11
COc1cc(CCNC(C)=O)c(C(=O)/C=C/c2cccc(OC)c2OC)cc1OC	2%[9.04 µM]	-16%[9.04 µM]	nt	nt	nt	nt
CCOc1ccccc1NC(=O)c1ccc2c(Cl)c3c(nc2c1)CCCC3	?	23µM*	nt	nt	nt	nt
CC(C)(C)[C@H]1COC(=O)[C@H](Cc2ccc(F)cc2)CC/C=C/C[C@@H](CC(=O)N[C@H](CO)Cc2ccccc2)C(=O)N1	?	21µM*	2%	12%	5%	12
Cc1ccc(CNC(=O)c2cc(=O)c3cc(C)cc(C)c3o2)cc1	-16%	?	nt	nt	nt	nt
Cc1ccc([N+](=O)[O-])c(C)[n+]1C	?	?	-11%	-7%	2%	20
Cc1ccc(C(=O)N/C(=C/c2ccc(N(C)C)cc2)C(=O)NCC2CCCO2)cc1 (stereo unspecified)	1%	-13%	-9%	-6%	-10%	-2
NC(c1ccccc1)c1csc(NC(=O)Nc2ccc(OC(F)(F)F)cc2)n1 (stereo unspecified)	23µM*	-107%	18µM*	nt	?	-24
Cc1c(N=C2NC(=O)/C(=C/c3ccc(O)cc3)S2)c(=O)n(-c2ccccc2)n1C	-18%	?	-1%	12%	-3%	-18
COc1ccc(-c2cc(NCc3ccc(C)cc3)n3cnnc3n2)cc1	15µM*	13µM*	nt	nt	nt	nt
COC(=O)c1cc(CSc2nnc(-c3ccccc3)c(-c3ccccc3)n2)oc1C	23µM*	21µM*	-10%	21µM*	-9%	-16
COC(=O)c1ccc(Cn2c(=O)cc(C(F)(F)F)c3c(C)nn(C)c32)cc1	?	15µM*	nt	nt	nt	nt
CCOc1ccc(CN(C)CC(=O)Nc2ccccc2C(=O)NC2CC2)cc1	?	?	6%	15µM*	11%	13
Cc1cc(=O)[nH]c(SCC(=O)Nc2ccccc2C)n1	-14%	18%	17%	-7%	13%	32
Cc1cccc(NC2=C(Cl)C(=O)OC2OC(=O)c2ccco2)c1 (stereo unspecified)	21µM*	21µM*	-9%	-7%	?	-20
CCc1ccc(C(O)c2ncc(-c3cccc(OC)c3)[nH]2)cc1 (stereo unspecified)	?	9.2µM*	-27%	nt	-2%	17
Cc1ccc(Cl)cc1N1CCN(C(=O)c2ccc3c(c2)N(Cc2ccccc2)CCS3)CC1	16µM*	23µM*	nt	nt	nt	nt
COc1cc(NC(=O)c2cccc([N+](=O)[O-])c2)ccc1NC(=O)c1cc2ccccc2o1	?	8.2µM*	-3%	-4%	-3%	-1
COc1cccc(C(=O)NCCS(=O)(=O)NC(C)CCc2ccccc2)c1 (stereo unspecified)	?	6.5µM*	3%	1%	3%	-4
Cc1ccc(/C=N/n2cc(-c3ccccc3)[nH]c2=S)s1	8.2µM*	5.2µM*	1%	?	-6%	11
N#C/C(=C\c1cccs1)C(=O)NCc1cccnc1	-6%	13%	-1%	3%	-5%	14
COC(=O)c1c(C(=O)OC)n(CCCN)c2ccc(C)cc12	23µM*	13µM*	?	15%	?	?
Cn1c(=O)c2c(nc(NCC3CCCO3)n2C)n(C)c1=O (stereo unspecified)	-4%	7%	3%	2%	16%	7
CCOC(=O)c1ccc(NC(=S)N2CCN(CCNC3=CC(=O)CC(C)(C)C3)CC2)cc1	3%	-4%	-7%	-1%	-4%	-15
Cc1oc(-c2ccc(Cl)cc2)nc1CN1CCC(C(=O)NCCCN2CCOCC2)CC1	29µM*	?	?	-4%	22µM*	?
Cc1c(C(=O)Nc2ccc(Cc3ccncc3)cc2)cccc1[N+](=O)[O-]	?	?	?	-11%	?	-50*
C=C(C)CNC(=S)NN=C1c2ccccc2-c2ccccc21	?	?	-24%	-12%	0%	-22
